According to PubChem BioAssay AID1159580 (chemical genetic matrix, 2015):
Screen size: about 5,500 compounds; about 2,000 (36%) were called active. About 18% were inconclusive and are not listed. Rule as the data show it: active = normalized growth mostly below about 0.91 (no sharp cut-off); inconclusive = no clear call, values can overlap the other calls; inactive = mostly above about 0.92. The list shows a part of the results.

Test: chemical genetic growth profiling, strain panel (AID 1159580);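 also: tested at 20 µM; growth read once vehicle control cultures reached saturation at 30 °C; 1 = growth at the plate median or of vehicle wells; lower values mean less growth of the strain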
Conditions: S. cerevisiae deletion strains, growth OD

Measured: normalized growth

COc1ccc2cc3[n+](cc2c1OC)CCc1cc2c(cc1-3)OCO2
inactive: locus YKL009W, strain mrt4, hits give low values 0.922 | locus YKL068W, hits give low values 1 | locus YKL085W, strain MDH1 (second series), hits give low values 0.996 | locus YKL085W, strain MDH1, hits give low values 0.996 | locus YKL160W, strain elf1, hits give low values 0.985 | locus YKR026C, strain gcn3, hits give low values 0.994 | locus YKR091W, strain srl3, hits give low values 0.985 | locus YLL001W, strain dnm1, hits give low values 0.99 | locus YLL026W, hits give low values 1.02 | locus YLL041C, strain sdh2, hits give low values 0.989 | locus YLR027C, strain aat2, hits give low values 0.972 | locus YLR039C, strain RIC1, hits give low values 0.904 | locus YLR221C, strain rsa3, hits give low values 1 | locus YLR258W, strain gsy2, hits give low values 0.99 | locus YLR262C, strain YPT6 (second series), hits give low values 1.04 | locus YLR262C, strain YPT6, hits give low values 0.82 | locus YLR320W, strain mms22, hits give low values 0.993 | locus YLR342W, strain FKS1, hits give low values 0.979 | locus YLR357W, strain rsc2, hits give low values 0.948 | locus YLR370C, strain arc18, hits give low values 0.99 | locus YLR384C, strain iki3, hits give low values 0.975 | locus YML120C, strain ndi1, hits give low values 0.996 | locus YMR058W, strain fet3, hits give low values 0.985 | locus YMR078C, strain ctf18, hits give low values 0.912 | locus YMR125W, strain sto1, hits give low values 0.981 | locus YMR129W, hits give low values 0.991 | locus YMR205C, strain PFK2, hits give low values 0.967 | locus YMR231W, strain pep5, hits give low values 0.995 | locus YMR307W, strain GAS1, hits give low values 0.986
active: locus YJR075W, strain HOC1, hits give low values 0.394 | locus YKL190W, strain CNB1, hits give low values 0.293 | locus YKR001C, strain vps1, hits give low values 0.338 | locus YLR058C, strain SHM2, hits give low values 0.409 | locus YLR102C, strain apc9, hits give low values 0.702 | locus YLR113W, strain HOG1, hits give low values 0.83 | locus YLR268W, strain sec22, hits give low values 0.409 | locus YLR330W, strain CHS5, hits give low values 0.711 | locus YLR342W, strain FKS1 (second series), hits give low values 0.373 | locus YLR371W, strain rom2, hits give low values 0.8 | locus YLR418C, strain cdc73, hits give low values 0.478 | locus YML016C, strain PPZ1, hits give low values 0.413 | locus YML032C, strain rad52, hits give low values 0.459 | locus YML124C, strain tub3, hits give low values 0.652 | locus YMR223W, strain ubp8, hits give low values 0.393 | locus YMR263W, strain SAP30, hits give low values 0.55 | locus YNL067W, strain RPL9B, hits give low values 0.319
